Compounds without any hit were thinned out: in the full panel of roughly 83,000, 20% have a hit.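 Cell lines were cultured in 96-well plates, exposed to a single compound concentration, and assessed for percent growth 48 hours later.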 A number with no mark means an inactive call. Calls of active or inactive are those of the source. The calls were made as follows: active = growth percent below 10; inactive = the rest.

Experimental findings from PubChem BioAssay (NCI) are described below.

Test systems include DU-145 prostate; K-562 leukemia; MALME-3M melanoma; MDA-MB-231 breast; RXF 393 renal; SF-268 CNS; SF-295 CNS; SF-539 CNS; UACC-257 melanoma; M14 melanoma; HCT-15 colon; HT29 colon; SNB-75 CNS; SNB-19 CNS; U251 CNS; PC-3 prostate; SK-MEL-5 melanoma; UACC-62 melanoma; LOX IMVI melanoma; SK-MEL-28 melanoma.
What all share (experiment): NCI-60 one-dose screen, 48 h (100 = growth as untreated, 0 = no growth, -100 = all killed)
What all share (details): 10 µM unless noted

Regarding `Fc1ccc2[nH]cc(-c3nc(-c4c[nH]c5ccncc45)cs3)c2c1`, the growth in the experiment on DU-145 prostate is -0.992% (active); with K-562 leukemia it was -41.7% (active); in the experiment with MALME-3M melanoma, -85.3% (active); in the experiment with MDA-MB-231 breast it was -59.8% (active); with RXF 393 renal, -84.6% (active); with SF-268 CNS, -31.5% (active). Moreover, the growth with SF-295 CNS is -74.1% (active); in the experiment with SF-539 CNS it was -92.6% (active); in the experiment on UACC-257 melanoma, -67.8% (active); in the experiment on M14 melanoma it was -66.4% (active); in the experiment on HCT-15 colon it was -50% (active); in the experiment with HT29 colon it was -62.9% (active). The growth in the experiment on SNB-75 CNS was -31.6% (active); with SNB-19 CNS, -48.4% (active); in the experiment with U251 CNS, -81.8% (active); with PC-3 prostate, 7.43% (active); with SK-MEL-5 melanoma, -94.6% (active); in the experiment with UACC-62 melanoma it was -75.3% (active). For the same compound, the results for the growth in the experiment with LOX IMVI melanoma and with SK-MEL-28 melanoma were -92.3% (active) and -92.1% (active), respectively.

For `CCN(CC)Cc1cc(Nc2ccnc3cc(Cl)ccc23)ccc1O`, the growth is 97.4% in the experiment with DU-145 prostate; 87.1% in the experiment with K-562 leukemia; 104% with MALME-3M melanoma; 72.3% in the experiment on MDA-MB-231 breast; 97.4% in the experiment on RXF 393 renal; 77.8% in the experiment on SF-268 CNS. The growth in the experiment on SF-295 CNS was 93.4%; in the experiment on SF-539 CNS, 85.6%; with UACC-257 melanoma, 112%; with M14 melanoma, 91.2%; in the experiment on HCT-15 colon it was 68%; in the experiment on HT29 colon it was 81.2%. Moreover, the growth in the experiment on SNB-75 CNS is 83.4%; in the experiment on SNB-19 CNS it was 88.7%; in the experiment on U251 CNS it was 89.4%; in the experiment with PC-3 prostate, 93.2%; in the experiment with SK-MEL-5 melanoma, 96.7%; with UACC-62 melanoma, 92.7%. Further, the values for the growth with LOX IMVI melanoma and in the experiment with SK-MEL-28 melanoma were 85.8% and 94.9%, respectively.

Turning to `COc1cc(C2C(C(=O)OCc3ccccc3)=C(C)NC(C)=C2C(=O)OCc2ccccc2)cc(OC)c1OC`, the growth was 53.9% in the experiment on DU-145 prostate; 20.3% with K-562 leukemia; 18% in the experiment with MALME-3M melanoma; 31.9% in the experiment on MDA-MB-231 breast; -18.5% (active) in the experiment with RXF 393 renal; 37.6% in the experiment with SF-268 CNS. The growth in the experiment with SF-295 CNS is 15.4%; in the experiment with SF-539 CNS, 41.3%; in the experiment with UACC-257 melanoma it was 19.5%; in the experiment on M14 melanoma, 21.9%; in the experiment with HCT-15 colon it was 23.4%; in the experiment with HT29 colon it was 12.3%. Moreover, the growth was 46.2% in the experiment with SNB-75 CNS; 42.5% in the experiment with SNB-19 CNS; 31.3% with U251 CNS; 9.87% (active) with PC-3 prostate; 8.07% (active) in the experiment with SK-MEL-5 melanoma; 30.2% in the experiment on UACC-62 melanoma. The growth in the experiment with LOX IMVI melanoma was 29.9%; in the experiment on SK-MEL-28 melanoma it was 41.1%.

`CCn1c(-c2cc3c([nH]c4ccccc43)c(-c3cccc(O)c3)n2)n[nH]c1=S`: the growth in the experiment on DU-145 prostate is 62.3%; in the experiment with K-562 leukemia, 14.3%; in the experiment with MALME-3M melanoma, 51%; in the experiment on MDA-MB-231 breast it was 46.9%; in the experiment on RXF 393 renal, 8.59% (active); with SF-268 CNS it was 48.3%. For the same compound, the growth was 36.8% with SF-295 CNS; 30% in the experiment on SF-539 CNS; 41% with UACC-257 melanoma; 18.1% with M14 melanoma; 50.2% in the experiment with HCT-15 colon; -19.4% (active) in the experiment on HT29 colon. Also, the growth in the experiment on SNB-75 CNS is 22.2%; with SNB-19 CNS it was 62.6%; in the experiment on U251 CNS, 23.8%; with PC-3 prostate, 34.1%; in the experiment with SK-MEL-5 melanoma, -1.38% (active); in the experiment with UACC-62 melanoma, 43.6%. The growth was 32.5% in the experiment on LOX IMVI melanoma and 53.6% with SK-MEL-28 melanoma.

On to `CCN(CC)CCN1C(=O)c2c(c(C)c3c(oc4ccc(O)cc43)c2C)C1=O`, for which the growth was 0.0633% (active) with DU-145 prostate; 6.29% (active) in the experiment with K-562 leukemia; 73.3% with MALME-3M melanoma; -28.7% (active) in the experiment with MDA-MB-231 breast; 98.2% with RXF 393 renal; 37.1% in the experiment with SF-268 CNS. In addition, the growth is 89.7% with SF-295 CNS; -99.5% (active) in the experiment with SF-539 CNS; 93.1% with UACC-257 melanoma; 38.3% with M14 melanoma; 10.5% in the experiment on HCT-15 colon; 67.9% with HT29 colon. Further, the growth with SNB-75 CNS was 94.3%; in the experiment on SNB-19 CNS, 24.7%; in the experiment on U251 CNS, -23.8% (active); with PC-3 prostate it was 49.7%; in the experiment with SK-MEL-5 melanoma, 77.2%; in the experiment with UACC-62 melanoma, 56.6%. Moreover, the figures for the growth in the experiment on LOX IMVI melanoma and in the experiment on SK-MEL-28 melanoma were -94.1% (active) and 72.2%, respectively.

Consider `NNCCc1ccc(NC(=O)CCCc2ccc(C(=O)Nc3ccccc3N)cc2)cc1`, for which the growth was 90.7% with DU-145 prostate; 43.5% with K-562 leukemia; 56.9% in the experiment with MALME-3M melanoma; 67.5% in the experiment on MDA-MB-231 breast; 75.2% in the experiment on RXF 393 renal; 72.3% with SF-268 CNS. In addition, the growth is 69% in the experiment with SF-295 CNS; 60.8% in the experiment with SF-539 CNS; 41.4% in the experiment with UACC-257 melanoma; 72% in the experiment with M14 melanoma; 96.8% in the experiment with HCT-15 colon; 51.1% with HT29 colon. Also, the growth with SNB-75 CNS was 68.2%; in the experiment on SNB-19 CNS, 85.5%; in the experiment on U251 CNS it was 54.1%; in the experiment on PC-3 prostate it was 55.1%; with SK-MEL-5 melanoma, 57.1%; in the experiment with UACC-62 melanoma, 49.2%. Further, the growth with LOX IMVI melanoma was 63.7%; with SK-MEL-28 melanoma, 75.6%.

In the case of `C=C1C(=O)O[C@H]2[C@H]1CC/C(COC(=O)/C=C/C(=O)OC/C1=C/CC[C@@]3(C)O[C@H]3[C@H]3OC(=O)C(=C)[C@@H]3CC1)=C\CC[C@@]1(C)O[C@@H]21`, the growth in the experiment on DU-145 prostate was 25.4%; in the experiment on K-562 leukemia it was 5.18% (active); in the experiment with MALME-3M melanoma, -27.3% (active); in the experiment on MDA-MB-231 breast, -7.25% (active); with RXF 393 renal, -11.3% (active); in the experiment on SF-268 CNS it was 90.3%. Further, the growth in the experiment with SF-295 CNS is 115%; in the experiment on SF-539 CNS, 82.2%; in the experiment on UACC-257 melanoma, 60.3%; with M14 melanoma it was 27.5%; in the experiment with HCT-15 colon it was 13.1%; with HT29 colon it was 8.88% (active). The growth with SNB-75 CNS was 95.2%; in the experiment on SNB-19 CNS, 90.5%; in the experiment with U251 CNS it was 76%; in the experiment on PC-3 prostate, 61.1%; in the experiment with SK-MEL-5 melanoma it was 83.1%; in the experiment on UACC-62 melanoma, 55.1%. In addition, the growth is 3.81% (active) in the experiment with LOX IMVI melanoma and 51.8% in the experiment with SK-MEL-28 melanoma.
